Assay outcomes as filed in PubChem BioAssay.
HepG2 viability – qHTS for Inhibitors of TGF-b: Cytotox Counterscreen; HepG2 CAGA-GFP viability, ATP luminescence, 18 h; Potency, µM (series often up to 46.1 µM), without a hit: top-dose activity change, negative = cytotoxicity, usual class: cytotoxic; hit rate 0.76% among 410,000
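CellTiter-Glo luminescence gave cytotoxicity after 18 hours at 37 degrees C. The cells were HepG2 CAGA-GFP in 1% FBS DMEM, stimulated with 500 pg/mL TGF-beta after compound addition. %Activity was normalised to no-cell wells (complete cell-killing) and DMSO (no toxicity), and curves were fitted and classified.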
ATXN2 expr inh – Primary qHTS for Inhibitors of ATXN expression; HEK-293 ATXN2-luciferase reporter, luminescence, 24 h; AID 1745845, 2022; hit rate 0.72% among 360,000; Potency, µM (top dose mostly 57 µM), for inactives: at the top dose activity change, negative = inhibition, usual class: inhibitors; note: % is set by controls: 0 for no effect and ±100 for the full control effect; nearly all actives have a fitted effect of over 55% in size
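qHTS (up to 57 uM final) was run with 24 h compound exposure of reporter cells at 37 °C. Each well was multiplexed: SteadyGlo luminescence measured ATXN2-luciferase expression after a fluorogenic Gly-Phe-AFC viability readout (25 uM final).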
S2 tox – Viability Counterscreen for Primary qHTS for Inhibitors of ATXN expression; hit rate 0.49% among 400,000; AID 651635, 2014; S2 cells (HEK-293 line with an ATXN2-luciferase reporter) viability, CellTiter-Fluor protease fluorescence, 24 h; Potency, µM (titrated, usually from 56.7 µM), actives largely listed as cytotoxic; note: nearly all actives have a fitted effect of over 40% in size
HTT ATP protect – qHTS Multiplex Assay to Identify Dual Action Probes in a Cell Model of Huntington: Cytoprotection (ATP); PC12 HTT-Q103 induced, cytoprotection, ATP luminescence, 40 h; Potency, µM (highest dose often 56.4 µM), inactives show cytoprotection (ATP increase), usual class: activators; hit rate 0.14% among 230,000; note: % of control where 0% means no effect; nearly all actives have a fitted effect of over 45% in size
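Huntington model: PC12 line, ecdysone-inducible HTTQ103 exon1–GFP, tebufenozide 100 nM. Test articles in a dose series. Endpoint luminescence from cellular ATP.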
HTT aggregate – qHTS Multiplex Assay to Identify Dual Action Probes in a Cell Model of Huntington: Aggregate Formation (GFP); PC12 HttQ103-GFP aggregates, Acumen cytometry, 40 h; Potency, µM (titrated, usually from 46.1 µM), inactives show at the top dose activity change, negative = inhibition, actives largely listed as inhibitors; hit rate 1.1% among 220,000; AID 1688, 2009; note: % is set by controls: 0 for no effect and ±100 for the full control effect; nearly all actives have a fitted effect of over 60% in size
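Inducible Q103 Huntingtin exon 1–GFP PC12 line, 1500 cells/well in phenol red free DMEM with 5% equine and 5% calf serum. Tebufenozide 100 nM induced expression; compounds titrated; aggregates quantified by cytometry.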
TGFb SMAD3 inh – qHTS for Inhibitors of TGF-b. HepG2 CAGA-GFP TGF-b/SMAD3 reporter, GFP fluorescence, 18 h; TGF-beta stimulated, 500 pg/mL final. Potency, µM (highest dose often 46.1 µM), for inactives: at the top dose activity, negative = inhibition, hits mostly inhibitors. hit rate 1.2% among 410,000; note: % is set by controls: 0 for no effect and ±100 for the full control effect; nearly all actives have a fitted effect of over 65% in size
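HEPG2 CAGA-GFP cells (1000/well, DMEM with 1% FBS) were pre-incubated 2 h at 37 degrees C, given compound by pin tool, then stimulated with TGF-beta at 500 pg/mL final for 18 h before per-cell GFP fluorescence imaging.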
Numbers without * were called inactive; i = inactive; ? = inconclusive; . = not tested or not shown; [ ] = remark or other dose. Most compounds without a hit are left out; they make up all but 2.8% or so of the library. Calls come from the whole dose curve; as a rule, active = well fitted curve in the direction sought with a large enough effect; inconclusive = small, poorly fitted or top-dose-only effect, or another doubt; inactive = no such curve, though single readings can be large; an effect the other way counts as inactive or inconclusive. Potency is the fitted concentration of half-maximal effect.

SMILES	HepG2 viability	ATXN2 expr inh	S2 tox	HTT ATP protect	HTT aggregate	TGFb SMAD3 inh
O=S(=O)(c1ccccc1)N1CCN(c2cc(-c3ccccc3)nc3ncnn23)CC1	-11%	-24%	i	-19%[10 µM]	11µM*	-9%
CCOC(=O)N1CCN(Cc2nc3cc(NC(=O)CC)ccc3n2C(C)C)CC1	-23%	.	.	.	.	8.9µM*
O=C(N/N=C/c1ccc(O)cc1)c1[nH]c2ccc(Br)cc2c1-c1ccccc1	-44%	-22%	i	-69%[10 µM]	-10%	11µM*
CCN(CC)C(=O)Cn1c(=O)n(CCCCCC(=O)NCc2ccccc2)c(=O)c2sccc21	3%	-3%	i	.	.	3%
COc1cccc(C2(CC(=O)N3CCC(c4nc5ccc(F)cc5[nH]4)CC3)CC(=O)N(C)C2=O)c1 (stereo unspecified)	.	.	i	.	.	.
NC(C(=O)O)c1cc(O)cc(O)c1 (stereo unspecified)	.	.	.	-34%	.	.
COc1cc(N(C)C)ccc1/C=C/c1ccnc2ccccc12	-39%	.	.	.	.	152%
COc1ccccc1C(=O)NCCc1csc(-c2ccc(C(F)(F)F)cc2)n1	-61%	.	.	.	.	8.9µM*
CCCCn1c(=N)n(CCOc2ccccc2OC)c2ccccc21	-59%	.	.	.	.	10µM*
Cn1c(SCC(=O)NCc2ccco2)nnc1-c1ccc(NC(=O)c2ccccc2)cc1	21%	.	.	.	.	-26%
COc1ccc(-c2csc(N(C)C(=O)c3ccco3)n2)cc1	2%	10%	i	.	.	14%
CCCCNc1cc(C)nc(NCc2ccccc2)n1	-94%	?	?	-75%	10µM*	?
Nc1nc(-c2ccccc2)c(N=Nc2cccc3ccccc23)s1	-101%	-36%	?	35%[10 µM]	-6%	11µM*
CCOc1ccc(C(=O)Nc2cc(-c3nc4ccccc4[nH]3)ccc2C)cc1[N+](=O)[O-]	-26%	3%	i	-44%	-21%	-21%
Cc1ccc(-c2noc(CCC(=O)NC3CCCc4ccccc43)n2)cc1 (stereo unspecified)	-25%	-6%	i	.	3.2µM*	?
CCCCC1(Cc2ccc([N+](=O)[O-])cc2)C(=O)N(c2ccccc2)N(c2ccccc2)C1=O	-22%	5%	i	25%[10 µM]	10µM*	-7%
COc1ccc(-c2nc3c4ccccc4ccn3c2Cc2cccc(Cl)c2)cc1OC	-20%	24%	?	.	.	-29%
COc1ccc(NC(=O)c2cnc(C)cn2)c2ncccc12	.	.	.	-53%[10 µM]	1.8µM*	.
Cc1ccc2c(c1)CCC2=O	0%	.	.	.	.	3%
Cc1cc(C(=O)N/N=C/c2cc(Br)cc(Br)c2OC(=O)c2ccccc2)n[nH]1	.	.	.	0%[10 µM]	4.5µM*	.
Oc1cc(-c2cccs2)cc2c1OCCN(Cc1cn[nH]c1-c1ccc(Cl)cc1)C2	.	.	i	.	.	.
COc1ccc2oc(=O)c(C(=O)Nc3cccc(C)c3)cc2c1	11%	38%	i	11%[10 µM]	-1%[9.22 µM]	91%
CC(C)c1c(C(=O)NCC2(N3CCCCC3)CCCC2)cnn1-c1nccc(-c2ccco2)n1	.	.	i	.	.	.
O=C(NCCc1cnc[nH]1)Nc1cccc(C(F)(F)F)c1	2%	.	i	.	.	5%
O=C(N/N=C(\c1ccccc1)c1cccnc1)C(O)(c1ccccc1)c1ccccc1	11µM*	0%	i	-28%	-12%	-15%
NC(=O)c1ncn([C@@H]2O[C@H](CO)[C@@H](O)[C@@H]2O)c1O	.	6%	.	.	.	.
